Sampled rows, rich in hits. Any-hit rate of the full collection: about 4.7%.
SKKanGAS inh: inhibitors of SKKanGAS S. pyogenes growth in kanamycin (SK-promoter or general growth effect); BacTiter-Glo, 6 h; inhibition, % at 7.5 µM; hit rate 1.3% among 300,000; AID 1662;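 active = mean replicate score, as percent of positive control median, at least 50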;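 also: strain carries kanamycin resistance gene driven by streptokinase promoter and grows in 40 µg/ml kanamycin; loss of luminescence reflects streptokinase promoter inhibition or plain growth inhibition; 0% = median of DMSO wells and 100% = positive control at its reference dose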
EBI2 antag: EBI2 (human) antagonism. P32249. EBI2 beta-arrestin recruitment, luminescence, 7a,25-OHC stimulated. inhibition, % at 5 µM. hit rate 0.81% among 360,000. AID 651636; in the data active = inhibition above about 38%;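 also: enzyme fragment complementation signal reports receptor beta-arrestin coupling in cells; 0% = agonist plus DMSO wells and 100% = wells without agonist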
Target sequence (P32249 whole entry, looked up, the tested form may be a part): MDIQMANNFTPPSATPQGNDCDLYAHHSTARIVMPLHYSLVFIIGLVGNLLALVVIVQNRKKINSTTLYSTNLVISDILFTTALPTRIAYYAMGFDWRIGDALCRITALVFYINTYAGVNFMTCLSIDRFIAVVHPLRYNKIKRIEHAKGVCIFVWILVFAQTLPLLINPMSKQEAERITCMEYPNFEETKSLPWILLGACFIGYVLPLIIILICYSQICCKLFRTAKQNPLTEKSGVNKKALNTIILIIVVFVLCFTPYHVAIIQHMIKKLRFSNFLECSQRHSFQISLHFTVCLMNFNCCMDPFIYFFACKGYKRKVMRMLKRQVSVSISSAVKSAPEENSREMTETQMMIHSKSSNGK
tim10-1 inh: growth inhibitors of tim10-1 mutant yeast. inhibition, % at 20 µM. AID 463190. S. cerevisiae tim10-1 ts strain growth, BacTiter-Glo, 24 h. hit rate 2.2% among 330,000;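 active = inhibition of at least 40%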;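 also: mutant grown at 25 °C; 0% = DMSO wells with yeast and 100% = wells holding no yeast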
TIM10 inh: inhibits growth of TIM10 yeast strain; S. cerevisiae TIM10 strain growth, BacTiter-Glo luminescence, 24 h; inhibition, % at 10 µM; hit rate 1.4% among 330,000;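 active = inhibition of 40% or more at the single tested concentration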;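 also: wild-type TIM10 isogenic control strain grown at permissive 25 °C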
tim23-1 inh: growth inhibitors of tim23-1 mutant yeast | S. cerevisiae tim23-1 growth, BacTiter-Glo luminescence, 24 h | inhibition, % at 20 µM | hit rate 1.3% among 330,000;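 active = growth inhibition of the mutant yeast at or above 50%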;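 also: temperature-sensitive mutant grown at 25 °C; plate controls were DMSO-treated mutant yeast for no effect and medium wells lacking yeast for full effect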
PfHsp90 set2: growth inhibition of yeast expressing Plasmodium Hsp90 | S. cerevisiae expressing PfHsp90, BacTiter-Glo ATP, 48 h; yeast lacking PDR1 and PDR3 efflux regulators | inhibition, % at 9.4 µM | hit rate 0.32% among 310,000 | AID 504621;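 active = every replicate shows inhibition above about 80%, whatever the replicate mean, limit read from the data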;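 also: 0% = DMSO neutral controls and 100% = 20 µM radicicol positive controls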
EBI2 conf: confirmation of human EBI2 receptor antagonists; shares compounds with EBI2 antag; EBI2 beta-arrestin luminescence, 7a,25-OHC antagonism; inhibition, % at 5 µM; hit rate 29% among 2,400;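 active = inhibition of at least 50%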
EBI2 agonist: activates EBI2, counter-screen for EBI2 antagonists. shares compounds with EBI2 antag. EBI2-expressing cells, agonist mode, luminescence, 60 min; 0% vehicle, 100% 7α,25-dihydroxycholesterol control. activation, % at 5 µM. 2,400 tested, under 10 active. AID 652000;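 active = activation of at least 50%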
bGal counter: counter-screen for EBI2 antagonists: E. coli beta-galactosidase inhibition | shares compounds with EBI2 antag | purified beta-galactosidase, luminescent Galacton Star, 15 min | inhibition, % at 5 µM | hit rate 1% among 2,400;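 active = replicate-average signal at least 3 plate SD below neutral wells, shown as high inhibition, flagging enzyme-inhibiting false positives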;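 also: 0% = DMSO wells with enzyme and 100% = wells lacking enzyme; higher means stronger loss of beta-gal luminescence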
Numbers without * were called inactive; x = no result given; ! = a repeat was not active.

SMILES | SKKanGAS inh | EBI2 antag | tim10-1 inh | TIM10 inh | tim23-1 inh | PfHsp90 set2 | EBI2 conf | EBI2 agonist | bGal counter
CCSc1n[nH]c2nc3c(c(=O)n12)C1(CCCCC1)Cc1ccccc1-3 | -6 | -2 | 28 | 9 | 34 | -44 | x | x | x
NC(=O)CN1C(=O)C(O)(CC(=O)/C=C\c2ccc3c(c2)OCO3)c2ccccc21 (stereo not drawn) | -8 | 3 | 6 | -3 | -3 | 7 | x | x | x
Cc1cc(C)cc(N=Cc2[nH]c3ccc(Br)c(Cl)c3c2O)c1 | 11 | 15 | x | x | x | 2 | x | x | x
COc1ccc(CNC(=O)Cn2c(=O)n(CCC(=O)N3CCCCC3)c(=O)c3sccc32)cc1 | -3 | -6 | 11 | 7 | 7 | 12 | x | x | x
O=C(Nc1nc(-c2ccccn2)cs1)c1ncc(Cl)c(Cl)c1Cl | 98* | 49* | 30 | -13 | -34 | 110* | 21 | 1 | 9
CC(C)c1ccc(C2CC(c3ccc(Br)cc3)=NN2C(N)=S)cc1 (stereo not drawn) | 16 | 72* | 21 | 17 | 15 | -21 | 60* | -2 | -11
COCCCN1C(=O)C(CC(=O)NCCN2CCOCC2)CC(C(=O)N2CCOCC2)=C1C (stereo not drawn) | x | -7 | x | x | x | x | x | x | x
O=S(=O)(NC(=NCCc1ccc(Cl)cc1)c1ccccc1Cl)c1cccs1 | -7 | 15 | 21 | 3 | 26 | -17 | x | x | x
COc1ccc(OC)c(/C=C/C(=O)N2CCN(S(=O)(=O)c3cc(C)ccc3C)CC2)c1 | x | 18 | 15 | 12 | 29 | 0 | x | x | x
O=C(Nc1ccc(S(=O)(=O)Nc2nccs2)cc1)c1cnc(Cl)c(Cl)c1 | -3 | -7 | -2 | -14 | 3 | 10 | x | x | x
O=C(CCc1nc2ccccc2c(=O)[nH]1)NNC(=O)COc1ccc(Br)cc1 | 1 | 59* | -4 | 0 | -16 | 29 | 39 | 0 | -7
CCN(Cc1nc2ccccc2c(=O)[nH]1)Cc1cc(=O)oc2cc(OC)ccc12 | x | 1 | -9 | 1 | 15 | 18 | x | x | x
Cc1ccc(S(=O)(=O)N2CCN(C(=O)CCOc3ccccc3C)CC2)cc1C | x | 48* | 23 | 3 | 25 | -8 | 25 | 0 | 6
CCn1cc(C(=O)OCC(=O)c2ccccc2)c(=O)c2ccc(C)nc21 | 24 | -7 | x | x | x | 10 | x | x | x
Cc1cccc(NC(=O)c2ccc(S(=O)(=O)N3CCCCC3)cc2)n1 | -5 | 11 | 26 | 18 | 13 | -29 | x | x | x
COc1ccc(C2=NN(C(=O)CSc3cn(C)c4ccccc34)C(c3ccc(OC)cc3)C2)cc1 (stereo not drawn) | 21 | 84* | 16 | -5 | 26 | -3 | 65* | -1 | -10
O=C1C=C(Nc2cccnc2)c2ccccc2C1=O | x | -19 | x | x | x | 13 | x | x | x
OCC#CCSc1nnc(-c2ccc(Br)cc2)o1 | -3 | -3 | 16 | 35 | 14 | 5 | x | x | x
O=C(Nc1cccc(-c2csc(Nc3cccc(C(F)(F)F)c3)n2)c1)c1cc([N+](=O)[O-])cc(C(F)(F)F)c1 | 77* | 47* | 12 | 10 | 4 | 6 | 22 | -1 | -14
O=C(Nc1cc(C(=O)N2CCN(c3ccccc3O)CC2)ccc1Cl)c1cccs1 | 0 | -4 | -22 | -9 | 1 | -3 | x | x | x
CC(C)(C)c1ccc(/C=N/NC(=S)NCc2ccccc2)cc1 | 2 | 18 | -4 | 3 | -2 | -23 | x | x | x
CC(C)(C)CNC(=O)c1cccc2c1C(=O)c1ccc(N3CCCC3)cc1S2(=O)=O | x | 54* | 5 | 1 | 5 | 4 | 61* | 1 | -7
O=c1c2oc3ccccc3c2ncn1Cc1cccc(Cl)c1 | 5 | 48* | 8 | 8 | 11 | x | 10 | 1 | 5
COc1ccc(CCNc2nc(-c3ccncc3)cs2)cc1OC | -6 | 1 | 9 | 9 | 9 | -19 | x | x | x
O=C(CCCOc1ccccc1)N1CCN(S(=O)(=O)c2ccccc2)CC1 | x | 46* | 7 | 4 | 21 | -15 | 40 | 1 | 1
SMILES | SKKanGAS inh | EBI2 antag | tim10-1 inh | TIM10 inh | tim23-1 inh | PfHsp90 set2 | EBI2 conf | EBI2 agonist | bGal counter
O=C(CNC(=O)c1ccco1)NCc1ccc2c(c1)OCO2 | x | -7 | 5 | 2 | -12 | -33 | x | x | x
CCOC(=O)CN1CCC(c2cc(-c3ccc(Cl)cc3)n[nH]2)CC1 | 4 | 40* | 19 | -9 | 19 | 27 | 37 | -2 | -5
CCc1ccc(Oc2coc3cc(OCC(=O)Nc4cc(C)ccc4C)ccc3c2=O)cc1 | 1 | 52* | 8 | -9 | -10 | -8 | 11 | 0 | -11
COc1cccc(-c2cc(C(=O)N3CCN(S(=O)(=O)c4ccccc4)CC3)[nH]n2)c1 | -7 | 35 | 6 | 12 | 8 | 16 | x | x | x
CC1CCc2c(C(=O)Nc3ccccn3)csc2C1 (stereo not drawn) | 8 | -2 | 7 | 13 | 40 | 9 | x | x | x
C/C(=N\NC(=O)c1cccc2ccccc12)c1ccccn1 | 79* | 73* | 8 | 6 | 34 | 2 | 79* | -3 | -10
Cc1cccc(N2CCN(C(=O)c3ccc4ncsc4c3)CC2)c1C | x | 74* | x | x | x | -11 | 65* | 0 | -13
CC1=CC2=NC(=O)CC(C)(C(=O)N(CC(=O)NC(C)(C)C)Cc3cccs3)N2C=C1 (stereo not drawn) | 0 | 1 | 11 | 8 | 9 | 8 | x | x | x
CCN(CC)C(=O)C1=C(C)N(Cc2ccc(OC)cc2)C(=O)C(CC(=O)NC(c2ccccc2)c2ccccc2)C1 (stereo not drawn) | x | 6 | x | x | x | x | x | x | x
Cc1cccc(OCc2nnc(SCC(=O)N3c4ccccc4CCc4ccccc43)o2)c1 | 5 | 52* | 17 | 13 | 33 | -31 | 5 | 0 | 3
Cn1nccc1C(=O)Nc1nnc(C2CC2)s1 | 3 | 0 | 8 | -2 | 2 | -11 | x | x | x
CCCCCCSc1ccc(-c2nc3ccc(C)cn3c2NCc2ccccc2)cc1 | 10 | 53* | -4 | -5 | 10 | 6 | 54*! | 1 | 2
COc1cccc(Oc2cnc(N)nc2-c2ccc(OC)cc2O)c1 | 11 | 52* | 35 | 6 | 14 | x | 48 | 3 | 6
COC(=O)C1CCN(C(=O)/C=C/c2ccc(OC)cc2)CC1 | 1 | 87* | 19 | -16 | 4 | -7 | 76* | 2 | -2

Source: PubChem BioAssay (several laboratories)
